Key:
Assay in all cases: PBM binding z-score (relative to random genomic background probes); higher = stronger binding; sequences stand for … in GC…GCGATTGACAGCGTAGAATGAAGG
[1] = tested on: FXR:RXRa (NR concentration 270 nM, RXRa partner concentration 90 nM)
Procedure, shortened: (§1)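 Custom Agilent 4×180K protein-binding microarrays carried double-stranded probes. Their 34-nt variable regions held direct-repeat seeds, single-nucleotide variants, half-site ablations and random human genomic background sequences. Arrays were incubated 1 h with ligand-free nuclear receptor dimers in PBS pH 7.4, 2% milk, 0.02% Triton X-100, 1 mM DTT, 0.2 mg/mL BSA and 0.4 mg/ml salmon testes DNA. Antibodies against each partner (one per run) detected binding, and scanned fluorescence was regression-normalized. Binding z-scores use random background probes as reference.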

[2] = tested on: LXRa:RXRa (NR concentration 270 nM, RXRa partner concentration 90 nM)
Procedure, shortened: as §1

[3] = tested on: LXRa homodimer (NR concentration 270 nM)
Procedure, shortened: as §1

[4] = tested on: LXRb:RXRa (NR concentration 270 nM, RXRa partner concentration 90 nM)
Procedure, shortened: as §1

[5] = tested on: LXRb homodimer (NR concentration 270 nM)
Procedure, shortened: as §1

[6] = tested on: PPARa:RXRa (NR concentration 270 nM, RXRa partner concentration 90 nM)
Procedure, shortened: as §1

[7] = tested on: PPARg:RXRa (NR concentration 180 nM, RXRa partner concentration 90 nM)
Procedure, shortened: as §1

[8] = tested on: PPARg:RXRa 270nM:90nM, anti-RXR (NR concentration 270 nM, RXRa partner concentration 90 nM)
Procedure, shortened: as §1

[9] = tested on: PPARg:RXRa 30nM:10nM, anti-RXR (NR concentration 30 nM, RXRa partner concentration 10 nM)
Procedure, shortened: as §1

[10] = tested on: PPARg:RXRa 90nM:30nM, anti-RXR (NR concentration 90 nM, RXRa partner concentration 30 nM)
Procedure, shortened: as §1

[11] = tested on: PPARg:RXRa DBDmut IVT, anti-RXR (DBD mutation: RXRa K156A/R161A, NR concentration 270 nM, RXRa partner concentration 90 nM)
Procedure, shortened: as §1

[12] = tested on: PPARg:RXRa IVT, anti-PPARg (NR concentration 270 nM, RXRa partner concentration 90 nM)
Procedure, shortened: as §1

[13] = tested on: PPARg DBDmut:RXRa IVT, anti-PPARg (DBD mutation: PPARg1 K132A/R137A, NR concentration 270 nM, RXRa partner concentration 90 nM)
Procedure, shortened: as §1

[14] = tested on: PPARg DBDmut IVT, anti-PPARg (DBD mutation: PPARg1 K132A/R137A, NR concentration 270 nM)
Procedure, shortened: as §1

[15] = tested on: PPARg homodimer (NR concentration 180 nM)
Procedure, shortened: as §1

[16] = tested on: PXR:RXRa (NR concentration 270 nM, RXRa partner concentration 90 nM)
Procedure, shortened: as §1

[17] = tested on: PXR homodimer (NR concentration 270 nM)
Procedure, shortened: as §1

[18] = tested on: RARa:RXR (NR concentration 270 nM, RXRa partner concentration 90 nM)
Procedure, shortened: as §1

[19] = tested on: RARa homodimer (NR concentration 270 nM)
Procedure, shortened: as §1

[20] = tested on: RARb:RXRa (NR concentration 270 nM, RXRa partner concentration 90 nM)
Procedure, shortened: as §1

Row | Sequence | PBM binding z-score [1] | PBM binding z-score [2] | PBM binding z-score [3] | PBM binding z-score [4] | PBM binding z-score [5] | PBM binding z-score [6] | PBM binding z-score [7] | PBM binding z-score [8] | PBM binding z-score [9] | PBM binding z-score [10] | PBM binding z-score [11] | PBM binding z-score [12] | PBM binding z-score [13] | PBM binding z-score [14] | PBM binding z-score [15] | PBM binding z-score [16] | PBM binding z-score [17] | PBM binding z-score [18] | PBM binding z-score [19] | PBM binding z-score [20]
1 | TCAGACAGGTGAAGGTAACCCAGGTACGCAGTCG | 1.04 | 1.3 | 0.143 | 0.546 | -0.122 | 1.45 | 0.909 | 2.04 | 3.53 | 2.77 | 2.61 | 2.16 | 0.501 | -0.304 | 0.633 | 0.747 | 0.22 | 0.961 | 0.035 | 1.44
2 | TAGCCTAGGTCAGATCGGGCCAGTATCCGCTATA | 2 | 1.05 | -0.375 | 0.765 | -0.472 | 1.69 | 0.405 | 0.707 | -0.351 | -0.0749 | 0.546 | 1.41 | -0.474 | -1.24 | 0.0691 | 0.834 | -0.885 | 1.1 | -1.32 | 3.02
3 | GTACCAAGGTGAATAGGTGGTTGATGAGTAGGCG | 0.118 | 0.242 | -0.513 | -0.25 | -0.203 | 0.864 | 0.851 | 0.683 | 0.0319 | 0.389 | 1.79 | 1.93 | 0.268 | -0.307 | 0.741 | -0.428 | 0.469 | -0.021 | 0.656 | 1.21
4 | TCGAGTAGGTTAGGGGCATTCGGAATGGCGTCGA | 0.123 | 0.347 | -0.32 | 0.736 | -0.712 | 1.06 | 0.477 | 2.22 | 1.15 | 1.51 | 1.94 | 1.69 | -0.634 | -0.223 | 0.203 | 0.507 | -0.0899 | 0.497 | -0.724 | 1.09
5 | CAAACTAGGTCACCGGAAGGTCAAAATCCGCATG | 5.79 | 5.77 | 4.45 | 5.33 | 1.71 | 6.21 | 9.82 | 7.79 | 5.96 | 7.63 | 8.74 | 9.07 | 7.15 | 5.58 | 9.41 | 5.86 | 1.73 | 7.2 | 3.23 | 5.11
6 | CTCGAAAGGTCGGTTGAGGTGAGTATTCGGATAA | 2.94 | 1.75 | -0.326 | 1.32 | -0.125 | 2.56 | -0.124 | 1.15 | 0.0232 | 0.23 | 0.311 | 0.955 | -0.267 | 0.135 | 1.02 | 3.05 | -0.0873 | 2.04 | 0.255 | 3.25
7 | TCTATTAGTTGATTAGGGCAACAGAAACAGCGGA | 0.997 | 0.779 | 0.0498 | 0.646 | 0.947 | 1.01 | 0.317 | 1.96 | 3.53 | 2.85 | 2.04 | 1.59 | 1.69 | 1.06 | 1.02 | 0.573 | 0.374 | 0.636 | 1.08 | 0.82
8 | CCATACAGGTGAGAAGGTAACTCAGCCTCGATTA | 0.317 | 0.251 | 0.308 | 0.309 | -0.0623 | 1.01 | 1.03 | 1.68 | 0.288 | 1.26 | 2.08 | 1.63 | 0.397 | 0.148 | 0.629 | 0.166 | 0.14 | 0.725 | 1.02 | 0.628
9 | ATCGAAAGGTCGACGGGGTGAGTATACACCGTTT | 4.95 | 3.54 | 0.287 | 3.23 | 0.368 | 4.57 | 3 | 3.48 | 0.859 | 2.28 | 0.683 | 2.19 | 1.15 | 0.814 | 2.18 | 3.64 | 1.33 | 4.46 | 0.456 | 3.98
10 | CCTATAAGTTGACCATAAGGGCAACCGAAGCTCG | 1.36 | 0.588 | 0.467 | 0.379 | 0.387 | 0.93 | 0.632 | 0.292 | 0.0132 | -0.0263 | 0.357 | 0.771 | 0.17 | -0.0168 | 1.61 | 0.964 | 0.7 | 1.23 | 1.27 | 1.8
11 | CCTTACGGGTCACTCCAGGTTATCGCATCGGAGT | 4.86 | 7.44 | 2.05 | 5.17 | 0.292 | 4.26 | 3.02 | 3.76 | 0.874 | 2.38 | 2.41 | 3.83 | -0.0167 | -0.117 | 1.35 | 4.65 | 0.118 | 3.01 | 0.208 | 3.55
12 | AGTCAACGTTCACTAGGTAACGTAAGATTCAGCT | -0.243 | -0.0638 | -0.401 | -0.00739 | 0.00206 | 0.525 | 0.874 | 0.511 | 0.121 | 0.475 | 2.07 | 2.83 | 0.496 | 0.783 | -0.0596 | -0.163 | -0.41 | -0.184 | -0.305 | 0.64
13 | GCTGCTAGGTCAACTGATGGTCAGCCAAAGCTCG | 3.81 | 3.1 | 0.159 | 2.08 | 0.187 | 3.65 | 2.88 | 2.91 | 0.226 | 1.68 | 4.84 | 3.92 | 0.564 | -0.45 | 1.57 | 1.39 | -0.698 | 2.93 | -0.0572 | 4.27
14 | CAAACTAAGTCACAGAGGTCAAAGTCCGTGCGTA | 5.08 | 5.61 | 5.8 | 5.22 | 2.02 | 5.18 | 3.74 | 4.78 | 2.63 | 4.18 | 2.87 | 3.84 | 0.32 | 0.368 | 4.44 | 5.86 | 3.71 | 6.39 | 2.59 | 4.05
15 | TCTAGCAGGCCAGCGGGTCACTCAAGAGGTACGG | 0.662 | 0.558 | -0.567 | 0.777 | -0.97 | 1.92 | 0.601 | 1.74 | 1.72 | 1.65 | 0.972 | 1.03 | -0.284 | -0.723 | 0.406 | 1.12 | -0.865 | 1.81 | -0.465 | 1.81

From the supplement of paper PMC6555819
